Assay outcomes deposited in PubChem BioAssay by several laboratories.
In the library only some 5.4% were active in any assay of this set; here they are far more common.
MPTP block: blocks calcium-induced mitochondrial swelling; isolated mouse mitochondria, Ca2+ swelling absorbance, 30 min; inhibition, % at 10 µM; 1.4% of 360,000 active; AID 602449;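 active = inhibition of 50% or more, scaled per plate between neutral and stimulator controls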;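 also: 0% = DMSO wells given calcium and 100% = 1 mM EGTA wells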
SKKanGAS inh: inhibitors of SKKanGAS S. pyogenes growth in kanamycin (SK-promoter or general growth effect). BacTiter-Glo, 6 h. inhibition, % at 7.5 µM. 1.3% of 300,000 active;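 active = mean replicate score, as percent of positive control median, at least 50; inconclusive = mean below 50 but one replicate at or above 50; inactive = mean and every replicate below 50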;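 also: strain carries kanamycin resistance gene driven by streptokinase promoter and grows in 40 µg/ml kanamycin; loss of luminescence reflects streptokinase promoter inhibition or plain growth inhibition; 0% = median of DMSO wells and 100% = positive control at its reference dose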
Mdm2 MdmX PPI: disrupts the human Mdm2-MdmX interaction | O15151+Q00987 | SaOS-2 split-luciferase Mdm2/MdmX complementation, luminescence | inhibition, % at 8 µM | 3% of 330,000 active | AID 485346;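 active = inhibition of at least 50% at 8 µM in the primary screen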
CSC inhib: cancer stem cell inhibition. cancer stem cell-like cells viability, luminescence. 1.1% of 300,000 active. inhibition, % at 7.5 µM; in the data active = inhibition above about 75%; inconclusive = no clear call, values can overlap the other calls; tested in HMLE shEcad cells
Calb FLC: affects C. albicans growth with fluconazole | C. albicans CaCi-2 (fluconazole-resistant clinical isolate) + fluconazole, Alamar Blue growth, 48 h | growth inhibition, % (no concentration beside the values) | 0.57% of 300,000 active | AID 1979;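 active = growth inhibition above about 58% in most replicates, limit read from the data, passing the limit was not always enough; inconclusive = exactly half the replicates above a set limit; inactive = most replicates below a set limit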;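 also: all wells also contain fluconazole at 8 µg/ml as a sub-toxic cotreatment; 0% = median of DMSO wells and 100% = median of geldanamycin control wells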
Beta cell apopt: blocks beta cell apoptosis. INS-1E cytokine-induced death, ATP luminescence, 48 h; percent of positive-control rescue, neutral wells zero. protection from apoptosis, % (test concentration not listed). 0.8% of 300,000 active. AID 435005;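 active = Every replicate reaches about 75%, or at least half do and their mean reaches it too, limit read from the data; inconclusive = At least half of replicates reach the limit but their mean does not; inactive = Under half of replicates reach the limit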;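 also: 0% = cytokine-treated negative control wells and 100% = positive control rescue; higher means more ATP so stronger rescue from cytokine killing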
Mdm2-MdmX conf: confirmation of human Mdm2/MdmX interaction inhibitors; Mdm2-MdmX binding, luminescent assay; shares compounds with Mdm2 MdmX PPI; inhibition, % at 8 µM; 55% of 10,000 active; AID 489028; in the data active = inhibition above about 40%
FLuc counter: inhibits full-length luciferase, flagging false Mdm2/MdmX hits | 77% of 6,200 active | inhibition, % at 8 µM | SaOS-2 full-length luciferase counterscreen, luminescence | shares compounds with Mdm2 MdmX PPI;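 active = mean inhibition at 8 µM reaching about 37%, which flags the compound as non-specific, limit read from the data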;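 also: p53-null SaOS-2 cells with luciferase driven by a doxycycline-inducible promoter; compound on cells about two nights before reading with doxycycline added after day one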
An asterisk follows results filed as active; ? = inconclusive; . = no result shown.

SMILES	MPTP block	SKKanGAS inh	Mdm2 MdmX PPI	CSC inhib	Calb FLC	Beta cell apopt	Mdm2-MdmX conf	FLuc counter
CCC1Oc2ccccc2N(CC(=O)NC2CCCC2)C1=O (configuration not stated)	-1	0	21	-8	0	-6	.	.
COc1cc2c(cc1OC)CN(C(=O)CCCOc1ccc(Cl)cc1Cl)CC2	0	-6	8	-2	9	-9	.	.
Clc1ccc(-c2cn(-c3ccc(Cl)cc3)c3[n+]2CCCCC3)cc1	2	0	37	-12	-19	30	.	.
O=C(CSc1nnc(C2CC2)n1C1CC1)c1ccccc1F	-3	.	3	.	.	-1	.	.
O=c1cc(O)c(-c2cccc(Cl)c2)c(Cl)[nH]1	46	11	-10	-11	-1	-3	.	.
CCCn1c(=N)n(CC(O)c2ccc(C)cc2)c2ccccc21 (configuration not stated)	2	6	2	-4	-36	-4	.	.
Cc1noc(NS(=O)(=O)c2ccc(N3Cc4ccccc4C3=O)cc2)c1C	0	10	-4	-5	1	0	.	.
C=CCn1c(SCc2nc3ccccc3c(=O)[nH]2)nc2sc3c(c2c1=O)CCCC3	.	0	85*	18	-1	0	20	.
Cc1ccc(S(=O)(=O)Nc2cc(-c3nn(C)c(=O)c4ccccc34)ccc2N2CCOCC2)cc1	-1	13	86*	-4	31	7	77*	30
CCOC(=O)c1c(-c2ccccc2)oc2ccc(O)c(CN3CCN(C)CC3)c12	-1	-3	51*	8	3	-8	45*	59*
CCc1ccc(-c2nc(CN3CCC(C(=O)NCc4ccc(F)cc4)CC3)c(C)o2)cc1	2	-4	58*	16	-9	11	42*	67*
CCOc1ccccc1NC(=O)CCCc1nc2ccccc2c(=O)[nH]1	-1	3	65*	17	-14	7	49*	56*
NC1(C#Cc2ccc3oc(=O)c(-n4cc(-c5ccsc5)nn4)cc3c2)CCCCC1	6	.	94*	14	.	-2	15	.
CCNC(=S)NNC(=O)c1c(Cl)c(C)nn1C	1	-1	-8	5	-4	5	.	.
Cc1ccc(/C=N/NC(=O)C2COc3ccccc3O2)s1 (configuration not stated)	-2	-14	53*	21	-19	-1	76*	57*
CCCCNC(=O)C(C)N(CCN(C)C)C(=O)CCCN1C(=O)NC(c2ccc([N+](=O)[O-])cc2)C(C(=O)OCc2ccccc2)=C1C (configuration not stated)	-4	.	68*	.	.	.	23	.
COc1ccc(Cn2c(C(C)C)nc3sc4ccccc4c(=O)c3c2=O)cc1	21	10	37	11	42	4	.	.
Clc1ccc(CSc2nncn2-c2ccc3c(c2)OCCO3)cc1	2	17	51*	75	-2	0	60*	48*
Cc1[nH]c(N=Nc2ccccc2)nc1N=Nc1ccccc1	47	?	77*	105*	-3	100*	84*	24
CC(C)C[C@H](NC(=O)c1nc[nH]c1C(=O)N[C@@H](CCCCNC(=O)OC(C)(C)C)C(=O)OC(C)(C)C)C(=O)OC(C)(C)C	-1	40	73*	60	3	27	-17	.
CN1C(=O)/C(=C/c2ccc(OCc3ccc(C(=O)O)cc3)c(Cl)c2)NC1=S	0	24	-13	-2	-12	-3	.	.
COc1cc(NC(=O)c2cccc([N+](=O)[O-])c2)ccc1NC(=O)c1cc2ccccc2o1	-1	0	81*	4	0	11	31	88*
Cc1ccc(-c2nnn3c2nc(NC(C)C)c2ccccc23)cc1	2	14	32	7	-10	4	.	.
COc1ccccc1NC(=O)c1ccc2c(c1)nnn2C	-4	0	10	2	11	-2	.	.
CCc1nnc(NC(=O)c2nc(S(=O)(=O)Cc3ccc(C)cc3)ncc2Cl)s1	-2	6	95*	.	0	.	80*	52*
SMILES	MPTP block	SKKanGAS inh	Mdm2 MdmX PPI	CSC inhib	Calb FLC	Beta cell apopt	Mdm2-MdmX conf	FLuc counter
CN1CCN(c2ccccc2NC(=O)c2cc3c(s2)-c2ccccc2OC3)CC1	1	2	57*	42	-9	4	52*	63*
CCN1CSC(=S)N(Cc2ccc(OC)cc2)C1	0	3	69*	47	1	-6	32	.
C=CC[C@@H](CC(=O)N(CCO)Cc1ccccc1)C(=O)NC[C@@H](OC(=O)[C@@H](CC=C)Cc1ccc(F)cc1)c1ccccc1	1	.	55*	-2	.	7	18	.
CCN(CC)CCN(C(=O)c1ccc(N2C(=O)CCC2=O)cc1)c1nc2cc3c(cc2s1)OCCO3	1	-19	-1	-15	-8	-4	.	.
O=c1[nH]c2cc3c(cc2cc1C(c1nnnn1Cc1ccccc1)N1CCCCCC1)OCCO3 (configuration not stated)	3	7	0	9	2	-8	.	.
CCOc1cccc(C(=O)Nc2ccc(NC(=O)c3cc4ccccc4o3)c(OC)c2)c1	3	-3	-7	20	1	7	.	.
CCOC(=O)C1(Cc2ccccc2C(F)(F)F)CCN(CC(O)CO)CC1 (configuration not stated)	1	3	14	1	-12	-3	.	.
CC1C(c2ccccc2)N(C)C(c2ccccc2)CC1(O)c1ccc(F)cc1 (configuration not stated)	4	37	.	-5	-5	0	.	.
COc1ccc(CN(C)C(=S)Nc2ccc(OC(F)F)cc2)cc1	1	-19	4	7	7	-3	.	.
Cc1c(CCC(=O)O)c(=O)oc2c(C)c3occ(-c4ccc(Br)cc4)c3cc12	3	46	27	4	-5	6	.	.
COCCOC(=O)c1c(NC(=O)CSc2cccc[n+]2[O-])sc(C(N)=O)c1C	-2	2	-30	5	-5	-3	.	.
COc1cc(C(=O)O/N=C(\N)Cc2ccc([N+](=O)[O-])cc2)cc(OC)c1OC	0	1	85*	30	8	12	70*	70*
COc1ccc2c(c1)[nH]c(=O)c1sc3ccccc3c12	2	26	60*	-4	6	22	19	.
COc1cc(C2(c3ccc(O)c(OC)c3)C(=O)Nc3c(Br)cc(Br)cc32)ccc1O	-1	4	20	.	-2	.	.	.
COc1ccc(NC(=S)NCc2ccco2)cc1	0	4	0	-8	-5	0	.	.
CCC(=O)Nc1ccc(Nc2nc(C)c([N+](=O)[O-])c(Nc3ccc(NC(=O)CC)cc3)n2)cc1	0	66*	64*	9	-3	.	74*	80*
Cc1cc(C)cc(Nc2cc(=O)n(C3CCCCC3)c(=O)[nH]2)c1	32	7	51*	47	-13	-1	15	.
COc1ccccc1C(CCNCc1ccc(N(C)C)cc1)c1ccc(OC(C)C)cc1 (configuration not stated)	2	2	97*	103*	0	114*	58*	57*
